# This is a sample that favours compounds with a hit; in the whole collection about 7.1% have one here.
# MCF10A rerep = inducers of DNA re-replication in MCF 10A breast cells; MCF 10A DNA re-replication, Hoechst nuclear intensity, 48 h; 2.9% of 350,000 active; Potency, µM (titrated, usually from 46.1 µM), inactives show top-dose activity, positive = re-replication, usual class: activators; AID 624296; note: % of control where 0% means no effect; nearly all actives have a fitted effect of over 50% in size
# AT treatment = potential ataxia-telangiectasia treatment; F2112 A-T fibroblasts, KAP-1 phosphorylation AlphaLISA; neocarzinostatin DNA damage 30 min before lysis; Potency, µM (titrated, usually from 57.5 µM), for the others: at the top dose activation, hits mostly activators; 0.19% of 320,000 active; note: % of control where 0% means no effect; nearly all actives have a fitted effect of over 45% in size
#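 hTERT-immortalized A-T patient fibroblasts (F2112), 500 cells/well in OPTI-MEM, 1% FBS, got compounds for 60 min, then NCS for 30 min at 37C. Lysates were then assayed for phospho-KAP-1 by AlphaLISA (anti-pKAP1 donor, anti-KAP1 acceptor beads), 6 hr at 25C.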
# ELG1 repair inh = ELG1-dependent DNA repair inhibition; HEK293T ELG1-luciferase reporter, luminescence, 16 h; DNA damage induced by 5-fluorouridine; Potency, µM (doses to about 46.1 µM), for inactives: at the top dose activity change, negative = inhibition, most hits filed as inhibitors; 2.3% of 330,000 active; note: % is set by controls: 0 for no effect and ±100 for the full control effect; nearly all actives have a fitted effect of over 55% in size
#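 Cells (2,000 per well) received 5-fluorouridine plus test compound or DMSO and were incubated 16 hr at 37 °C, 5% CO2. Luciferase activity was read by luminescence 30 min after ONE-Glo addition; signal suppression marked inhibition of damage-induced ELG1 function.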
# ELG1 genotoxic = inducers of genotoxicity in HEK293T ELG1-luciferase cells. AID 504466. 1.3% of 330,000 active. Potency, µM (doses to about 46 µM), inactives show at the highest dose activity change, positive = activation, most hits filed as activators. HEK293T ELG1-luciferase reporter, luminescence, 16 h; note: % of control where 0% means no effect; nearly all actives have a fitted effect of over 60% in size
#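 Screening used a luciferase reporter fused to human ELG1 in HEK293T cells. Luminescence was read on a CCD plate imager after 16 hr exposure and 30 min ONE-Glo incubation.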
# SW480 rerep = induces DNA re-replication in SW480 colon adenocarcinoma cells | SW480 DNA re-replication, Hoechst DNA content imaging, 48 h | Potency, µM (highest dose often 46.1 µM), for the others: top-dose re-replication activation, usual class: activators | 1.8% of 340,000 active | AID 624297; note: % of control where 0% means no effect; nearly all actives have a fitted effect of over 55% in size
#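 Per well, 250 cells were exposed to pinned compound for 48 hr. Nuclear DNA was visualised with Hoechst (40 min, 37 C) and total object intensity recorded by fluorescence scanning.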
# p53 reactivator = re-activators of mutant p53; H1299 p53-A138V BP100-luciferase reporter, luminescence, 24 h; 0.063% of 320,000 active; Potency, µM (highest dose often 92.2 µM), without a hit: at the top dose activity change, positive = activation, usual class: activators; AID 504706; note: % of control where 0% means no effect; nearly all actives have a fitted effect of over 45% in size
#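 p53-null H1299 cells stably carrying temperature-sensitive p53-A138V and a BP100-luciferase reporter were pinned with compounds (4-point, 1:5 series) and held 24 hrs at 37 deg C. Luminescence was read 10 min after detection reagent.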
# Active calls of the source: *; ? = inconclusive; . = not tested or not shown; [ ] = another dose, or the depositor's remark. Calls come from the whole dose curve; as a rule, active = well fitted curve in the direction sought with a large enough effect; inconclusive = small, poorly fitted or top-dose-only effect, or another doubt; inactive = no such curve, though single readings can be large; an effect the other way counts as inactive or inconclusive. Potency is the fitted concentration of half-maximal effect.
SMILES,MCF10A rerep,AT treatment,ELG1 repair inh,ELG1 genotoxic,SW480 rerep,p53 reactivator
Cc1ccc(OCc2cc(C(=O)N3CCN(C4CCCCC4)CC3)no2)cc1C,12µM*,6%,?,2%[9.26 µM],-9%,?
NC(=O)c1cc2ccc(O)cc2oc1=Nc1ccccc1,?,-15%,2.3µM*,-8%,?,?
CCc1ccc(C(=O)NNC(=O)C2CSC3(C)CCC(=O)N23)cc1 (stereo unspecified),-3%,4%,15%,1%,2%,3%
N#C/C(=C\N1CCN(Cc2ccc3c(c2)OCO3)CC1)c1nc2ccccc2s1,21µM*,4%,?,-7%,?,9%
Cc1cc(NC(=O)CCC(=O)N(c2ccccc2)C(C(=O)NC2CCCC2)c2ccccc2C)no1 (stereo unspecified),10%,-7%,-11%,-2%,-2%,2%
CN(Cc1ccccc1)C(=O)c1cccc(NC(=O)Cc2ccc(NC(=O)C3CCCN(C(=O)c4ccccc4)C3)cc2)c1 (stereo unspecified),-22%,.,.,.,-3%,.
CCOC(=O)c1cccc(Nc2nc(-c3cccnc3)nc3ccccc23)c1,23µM*,-11%,9.2µM*,-18%,?,-23%
O=C(Cc1c(Cl)cccc1Cl)Nc1ccc(S(=O)(=O)Nc2ncccn2)cc1,0%,7%,11%,-1%,-13%,3%
CCCCN(c1nc2ccccc2nc1Cl)S(=O)(=O)c1ccc(C)cc1,?,10µM*,?,-9%,-9%,1%
CC(C)(C)C1CCC(=NNC(=O)CN(c2ccccc2)S(C)(=O)=O)CC1 (stereo unspecified),5%,.,4%,-1%,2%,6%
Cc1ccccc1CNC(=O)Nc1ccc(Cl)cc1,-13%,5%,?,?,178%,.
CCCCNC(=O)c1sc2ncnc(N3CCc4ccccc4C3)c2c1C,13%,7%,?,-4%,8%,8%
CCN1C(=O)CC(N2CCN(c3ccc(C(=O)c4ccncc4)cc3)CC2)C1=O (stereo unspecified),-6%,-2%,15µM*,-22%,-4%,2%
Cc1nn(-c2ccccc2)nc1CNC(=O)C1CC1,-3%,-7%,?,4%,-32%,5%
Cn1c(-c2c(N)n(-c3ccccc3)c3nc4ccccc4nc23)nc2ccccc21,8.2µM*,34%,?,1%,15µM*,-7%
COc1ccc2c(c1OC)C(=O)N1C2SC(C)(C)[C@H]1C(=O)NCC(C)C (stereo partly specified),-10%,12%,3%,-2%,-1%,-5%
Cc1ccc(NC(=O)c2sc3nc(C)cc(C)c3c2N)cc1,-5%,15%,?,?,19%,?
CCOC(=O)c1ccc(CSC(=N)N)o1,?,-19%,0%,?,21µM*,-15%
CC(C)(C)c1cc[n+](C2=C([O-])c3ccccc3C(=O)/C2=N\S(=O)(=O)c2cccs2)cc1,?,13%,2.9µM*,-11%,?,-13%
Cc1cccn2c(=O)c3cc(C(=O)NCC4CCCO4)c(=N)n(CCc4ccccc4)c3nc12 (stereo unspecified),26%,33%,0%,-5%,?,6%
Cc1cc(C)c(C2=Nn3c(C)nnc3SC2C)cc1C (stereo unspecified),-4%,-3%,-33%,7%,-13%,-2%
Cc1cc(C)cc(NC(=O)CN2CCN(c3ccccc3)CC2)c1,-2%,10µM*,0%,0%,1%,-3%
O=C(c1ccc(Cn2c(=S)[nH]c3cc4c(cc3c2=O)OCO4)cc1)N1CCN(c2ccccc2)CC1,0%,1%,?,-7%,-1%,1%
O=C(NCC(=O)N1CCN(Cc2c(F)cccc2Cl)CC1)c1cccc(Cl)c1,?,-1%,-16%,-1%,7%,-3%
